Most compounds without a hit are left out; they make up all but 1.8% or so of the library.
NPR2 activator = GC-B (human) receptor activation; activation, % at 10 µM; P20594; HEK293-GC-B cells, CNP EC30, cGMP TR-FRET; 0% at EC30 CNP, 100% saturating CNP; 370,000 tested, 0.11% active;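 active = activation at 10 µM reaching about 35% in either raw or pattern-adjusted values, limit read from the data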
Myeloid diff 2 = promotes myeloid progenitor differentiation | ER-HoxA9 myeloid progenitors, lysozyme-GFP differentiation, flow cytometry | calls only at 10 µM | 360,000 tested, 1% active;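 active = normalized GFP-positive differentiation at or above the plate's own cutoff, the solvent-only control mean plus 3 SD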;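 also: cells exposed to compound for four days before flow analysis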
NPR1 activator = GC-A (human) enzyme activation; P16066; HEK293 GC-A cells, cGMP TR-FRET, EC30 ANP; 0% at EC30 ANP, 100% saturating ANP; activation, % at 10 µM; 370,000 tested, 0.14% active; in the data active = activation above about 40%
Target sequence (P16066 whole entry, looked up): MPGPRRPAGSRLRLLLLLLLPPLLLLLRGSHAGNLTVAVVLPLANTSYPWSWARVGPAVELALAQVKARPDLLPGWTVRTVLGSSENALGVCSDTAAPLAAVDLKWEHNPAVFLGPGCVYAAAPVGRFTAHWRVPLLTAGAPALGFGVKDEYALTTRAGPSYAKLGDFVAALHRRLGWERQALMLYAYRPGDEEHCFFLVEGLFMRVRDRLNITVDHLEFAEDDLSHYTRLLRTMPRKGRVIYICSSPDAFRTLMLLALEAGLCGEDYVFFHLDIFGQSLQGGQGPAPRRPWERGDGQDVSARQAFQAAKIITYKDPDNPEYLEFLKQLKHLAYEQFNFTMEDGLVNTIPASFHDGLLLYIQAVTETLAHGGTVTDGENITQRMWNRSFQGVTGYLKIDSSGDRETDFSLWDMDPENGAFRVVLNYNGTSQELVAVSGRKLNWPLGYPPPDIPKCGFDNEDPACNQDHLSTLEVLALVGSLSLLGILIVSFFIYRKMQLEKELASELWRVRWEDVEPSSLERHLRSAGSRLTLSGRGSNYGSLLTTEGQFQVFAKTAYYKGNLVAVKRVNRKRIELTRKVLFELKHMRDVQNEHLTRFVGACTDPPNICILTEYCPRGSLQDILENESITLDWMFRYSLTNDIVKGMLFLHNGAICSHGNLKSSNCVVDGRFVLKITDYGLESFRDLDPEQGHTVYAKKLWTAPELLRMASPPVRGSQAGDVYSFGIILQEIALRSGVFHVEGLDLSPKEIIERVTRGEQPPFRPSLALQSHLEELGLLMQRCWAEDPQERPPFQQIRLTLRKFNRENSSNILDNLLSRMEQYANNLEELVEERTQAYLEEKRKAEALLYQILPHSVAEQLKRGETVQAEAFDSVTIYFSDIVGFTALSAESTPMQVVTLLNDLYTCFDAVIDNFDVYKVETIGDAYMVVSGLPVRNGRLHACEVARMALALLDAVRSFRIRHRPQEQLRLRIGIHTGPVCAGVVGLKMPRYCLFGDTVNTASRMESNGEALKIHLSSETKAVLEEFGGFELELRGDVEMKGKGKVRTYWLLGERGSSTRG
Granule exo inh = lytic granule exocytosis inhibition | TALL-104 LAMP-1 surface exposure, flow cytometry; cells stimulated with thapsigargin and PMA | inhibition, % at 10 µM | 360,000 tested, 0.66% active | AID 651702;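 active = inhibition above about 55%, limit read from the data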
Myeloid diff CP1 = myeloid differentiation induction; 2,300 tested, 2% active; ER-HoxA9 myeloid progenitors, GFP/Mac1 double-positive flow; shares compounds with Myeloid diff 2; calls only;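 active = share of green or green-and-red cells above 9 and 9% in run 1 or 4 and 3% in run 2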
GFP autofluor = counter-screen for myeloid differentiation promoters: compound fluorescence; shares compounds with Myeloid diff 2; ER-HoxA9 myeloid progenitors, no estrogen, GFP autofluorescence flow cytometry; vehicle wells 0%, positive control 100%; fluorescence response, % (concentration not given with the values); 2,300 tested, 7.4% active; AID 651707;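 active = over 5% cells positive for green fluorescent reporter, or over 2% positive for both it and APC stain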;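 also: range taken on the double positive population between DMSO and positive control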
Active calls of the source: *; i = inactive; x = no result shown; + = active, no number.

SMILES | NPR2 activator | Myeloid diff 2 | NPR1 activator | Granule exo inh | Myeloid diff CP1 | GFP autofluor
Clc1ccc(Oc2nc(Oc3ccc(Cl)cc3)nc(N3CCOCC3)n2)cc1 | -7 | + | -2 | -2 | i | 1
CCNC(=O)/C(C#N)=C/c1c(N(Cc2ccccc2)Cc2ccccc2)nc2ccccn2c1=O | 0 | + | -4 | -2 | i | 0
COc1cc(C2C3=C(CC(C)(C)CC3=O)Nc3ccccc3N2C(C)=O)cc(OC)c1OC (stereo not given) | 6 | i | -2 | 2 | i | 0
CC(=O)C1C(c2ccc(F)c(F)c2)NC(=O)NC1(O)C(F)(F)F (stereo not given) | -3 | i | 7 | -1 | i | 0
COCCCNC(=O)C(Cc1ccccc1)NS(=O)(=O)c1ccc2c(c1)c(=O)n(C)c(=O)n2C (stereo not given) | 5 | i | 4 | -4 | x | x
CCN(CC)CCNC(=O)c1cn(CC)c2ccc(S(=O)(=O)N(C)C3CCCCC3)cc2c1=O | -3 | i | -1 | -7 | x | x
CC(=O)N1N=C(c2ccc(C)cc2)CC1c1ccc2c(c1)OCO2 (stereo not given) | 0 | i | 1 | -2 | x | x
O=[N+]([O-])c1nccn1CCCCCCCCCCCN1CCOCC1 | 5 | i | 2 | -1 | x | x
c1nc(NCC2CCCC2)c2cc(-c3ccc4c(c3)OCO4)ccc2n1 | 14 | x | 18 | x | x | x
COc1cc(OC)c(OC)cc1/C=C1/C(=O)N=C(N)N1C | -9 | i | 3 | 11 | x | x
Cc1nc2sc(C(=O)NCc3ccncc3)c(N)c2c(C)c1Cl | 8 | x | 10 | x | x | x
CCn1c(-c2ccc(F)cc2)n[nH]c1=S | 5 | i | -2 | -2 | i | 0
COc1ccc(N2CCN(C(=O)c3ccc(NS(=O)(=O)c4cccc(F)c4)cc3)CC2)cc1 | -6 | i | -3 | 0 | i | 1
NS(=O)(=O)c1ccc(Nc2ncccc2[N+](=O)[O-])cc1 | 2 | + | 3 | -1 | i | 0
CCOC(=O)/C(C#N)=N/Nc1ccc(S(=O)(=O)N2CCc3ccccc32)cc1 | 1 | i | 4 | -4 | x | x
CC(C)n1cc(CN2CCC(C(=O)Nc3cccc(-c4cccc(Cl)c4)c3)CC2)cn1 | -2 | + | -2 | 39 | i | 0
CCNc1ccc(S(=O)(=O)N(C)C)cc1NCC(=O)Nc1ccc(F)c(Cl)c1 | -8 | i | -1 | 16 | i | 0
COC(=O)c1ccc(C2C(C(C)=O)=C(O)C(=O)N2CCO)cc1 (stereo not given) | -1 | i | -5 | 0 | i | 1
CCN(CC)CCNC(=O)c1cn(C)c2ccc(S(=O)(=O)N(C)C3CCCCC3)cc2c1=O | 3 | i | 1 | 4 | i | 0
Cc1nc2nc(-c3ccccc3)[nH]n2c(=O)c1C | -2 | i | 1 | -1 | i | 0
NC1=NC[C@H](Cc2ccccc2)N1CC1CCCCC1 | 3 | i | 2 | 6 | x | x
COc1ccc(C(=O)NC2CCCCCC2)cc1S(=O)(=O)N1CCCc2ccccc21 | 2 | i | 0 | 0 | i | 0
COc1ccc(N2CCN(C(=O)c3ccc(C)c(Cl)c3)CC2)cc1 | 3 | i | -7 | 12 | i | 0
COCCn1ccc2c(OCC(=O)Nc3cc(OC)ccc3OC)cccc2c1=O | 8 | + | 8 | -1 | i | 0
COC(=O)[C@]12C[C@H](CC(=O)NCc3cccc(C(F)(F)F)c3)C(=O)N(Cc3cccc4ccccc34)C1=C[C@H](COCc1ccccc1)O[C@@H]2C | -6 | x | 0 | x | x | x
SMILES | NPR2 activator | Myeloid diff 2 | NPR1 activator | Granule exo inh | Myeloid diff CP1 | GFP autofluor
COc1ccc(C2C(C#N)=C(N)OC(C(C)(C)C)=C2C#N)cc1OC (stereo not given) | 1 | i | 10 | -3 | x | x
CS(=O)(=O)N[C@@H]1C[C@@H]2O[C@H](CO)CC[C@@H]2O[C@@H]1CCc1ccc(-c2ccccc2F)cc1 | -3 | x | 19 | x | x | x
COc1ccc(NC(=O)N2CCC(N(C)CCC(C)C)CC2)cc1OC | -7 | x | 2 | x | x | x
CC1COCC(C)N1S(=O)(=O)c1ccc2c(c1)CCN2C(=O)C1CCC1 (stereo not given) | -3 | x | 1 | x | x | x
Cc1ccc(C(=O)ON=C2CCN(S(=O)(=O)c3ccccc3)CC2)cc1 | -3 | i | -3 | 2 | i | 0
Cc1nc(SC(C)C(=O)NCC2CCCO2)c2cc(-c3ccccc3)sc2n1 (stereo not given) | -10 | + | 3 | 4 | i | 39*
CCc1ccc(C=C2SC(=S)N(CCCC(=O)Nc3ccc(C(=O)O)cc3)C2=O)cc1 | 1 | i | -3 | 2 | i | 0
CC1(C)Cc2c(cnn2-c2ccccc2)C(NC(=O)C2(C(N)=O)CC2)C1 (stereo not given) | -1 | + | -3 | -1 | i | 0
COC(=O)C1=CN(c2ccc(F)cc2)C(N)=C(C#N)C1c1ccccc1 (stereo not given) | 0 | i | 15 | -6 | x | x
COC(=O)C1CN(Cc2cn(CCOC(C)=O)nn2)CCS(=O)(=O)N1Cc1ccc(OC)cc1 (stereo not given) | 9 | x | -2 | x | x | x
CCOc1ccc(/C=C/C(=O)N2CCOCC2)cc1OC | -6 | i | 2 | -4 | x | x
COc1ccc(NC(=S)N2CCC3CC2c2c(Cl)cccc23)c(OC)c1 (stereo not given) | 0 | + | 4 | 3 | + | 0
CCc1ccc(OCC(=O)N/N=C(\C)c2ccc(O)cc2O)cc1 | -8 | + | 6 | 23 | x | x
C=CCNc1nc2c(c(=O)n(C)c(=O)n2C)n1Cc1ccc(F)cc1 | 24 | i | 21 | 0 | i | 1
COCCCNC(=O)C1CCC(=O)N(c2ccc3c(c2)OCO3)C1c1ccc(OC)cc1 (stereo not given) | 0 | i | 5 | -2 | i | 0
CC1CCN(CCCNC(=O)c2cc3c(=O)n(C)c4ccccc4c3n2C)CC1 | -4 | i | 0 | 4 | i | 0
O=C(CN1C(=O)S/C(=C\c2ccc(O)cc2)C1=O)c1ccccc1 | 6 | i | -1 | -1 | i | 2
O=C(CSc1oc(-c2ccccc2)nc1S(=O)(=O)c1ccc(F)cc1)NCC1CCCO1 (stereo not given) | 2 | i | 1 | -1 | i | 0
O=C(NCCc1c[nH]c2ccccc12)/C(=C\c1cccnc1)NC(=O)c1ccccc1Br | 5 | + | -3 | 13 | i | 0
COc1ccc(N2C(=NC(=O)C3CCCCC3)SC3CS(=O)(=O)CC32)c(OC)c1 (stereo not given) | -6 | i | -9 | -4 | x | x
CC(=O)Nc1c(-c2ccc(F)cc2)nc2ncccn12 | 3 | x | 4 | x | x | x
CCOC(=O)/C(=N\Nc1ccc(C(C)=O)cc1)c1csc(Nc2ccccc2)n1 | 2 | + | 2 | 8 | i | 1
Cn1c(C(=O)NCC2CCCO2)cc2c(=O)[nH]c3ccccc3c21 (stereo not given) | -1 | i | 5 | 0 | i | 1
O=C(NCCCCc1ccccc1)C12CN(Cc3ccccc3)CC1C(c1ccc([N+](=O)[O-])cc1)=NO2 (stereo not given) | 0 | + | 0 | 12 | i | 0

Compound activity deposited in PubChem by several laboratories.
